High-throughput results deposited in PubChem BioAssay by National Center for Advancing Translational Sciences (NCATS).
FUS yeast rescue: FUS proteinopathy suppression in yeast; actives 0.24% (n = 390,000); S. cerevisiae FUS-expressing, growth rescue, OD600, 24 h; Potency, µM (series often up to 76.6 µM), usual class: activators; AID 1347120; also: nearly all actives have a fitted effect of over 55% in size
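Steps: raffinose overnight preculture; dilution to OD 0.005 in 2% galactose minimal medium; compound addition (concentration series); 24hr at 30C, 99% humidity; absorbance read at 600 nm.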
aSyn yeast inh: rescues yeast growth from alpha-synuclein toxicity; Yeast expressing alpha-synuclein, growth rescue, BacTiter-Glo, 24 h; Potency, µM (highest dose often 46.1 µM), actives largely listed as activators; actives 0.14% (n = 370,000); AID 652106; also: nearly all actives have a fitted effect of over 65% in size
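Readout is rescue of growth in alpha-synuclein-expressing yeast, so inhibitors of toxicity appear as activators. Growth after 24 hr at 30 deg C in galactose medium is quantified by luminescence.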
CCT modulator: modulators of cytosolic chaperonin (CCT/TRiC) activity | purified chaperonin ATPase assay, HTRF ADP detection, 30 min | activity change, % (no concentration beside the values), hits read low | actives 0.3% (n = 360,000) | AID 651819; in the data active = activity change below about -30%
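Enzyme 40 or 20 nM (batch-dependent) in Tris pH 7.4/KCl/MgCl2/DTT; cpd 76 uM single point; ATP 10 uM; 30 min 37 °C; Transcreener ADP HTRF detection, 30 min RT; ratio 665/615.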
MmCpn inh: inhibitors of Methanococcus maripaludis chaperonin TRiC (MmCpn); purified Mm-Cpn ATPase, ADP Transcreener TR-FRET; Potency, µM (series often up to 76.9 µM), usual class: inhibitors; actives 0.031% (n = 330,000); AID 504842; also: nearly all actives have a fitted effect of over 80% in size
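ATP (10 uM final) was added to archaeal chaperonin (25 nM final) after 10 min exposure to test compound at 37°C; after 30 min further incubation, ADP was detected by competitive TR-FRET.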
TDP43 rescue: rescues yeast growth from TDP-43 toxicity; Potency, µM (highest dose often 46.1 µM), hits mostly activators; actives 1.8% (n = 410,000); TDP-43 expressing yeast growth rescue, BacTiter-Glo, 24 h; also: nearly all actives have a fitted effect of over 50% in size
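In this qHTS, compounds that restore growth of yeast expressing TDP-43 appear as activators. Cells (OD600=0.02, galactose medium, raffinose-pregrown) are incubated with compound 24 hr at 30 deg C and growth is quantified by BacTiter-Glo.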
Abeta yeast res: restores growth of yeast expressing A-beta42 peptide; yeast expressing A-beta42, growth rescue, OD600, 48 h; response scale: 0% DMSO, 100% iron-clioquinol control; Potency, µM (top dose mostly 46.1 µM), usual class: activators; actives 0.063% (n = 410,000); AID 1347071; also: nearly all actives have a fitted effect of over 55% in size
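Growth rescue measured by 600 nm absorbance after 48 h yeast culture at 30 C with compound. Values normalized between DMSO and an equimolar ferric chloride plus clioquinol control.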
A number is an active result; 0 = inactive; ? = inconclusive; - = no result given; [ ] = dose if it differs, or a comment. Hits are enriched below; roughly 2.3% of the tested compounds scored in any of these assays. Unless noted, calls follow the shape of the dose curve; as a rule, active = well fitted curve in the direction sought with a large enough effect; inconclusive = small, poorly fitted or top-dose-only effect, or another doubt; inactive = no such curve, though single readings can be large; an effect the other way counts as inactive or inconclusive.

SMILES | FUS yeast rescue | aSyn yeast inh | CCT modulator | MmCpn inh | TDP43 rescue | Abeta yeast res
COc1ccc(C2C3=C(N=C4SCC(=O)N42)c2ccccc2CC3)cc1OC (configuration not stated) | 35µM | 0 | 0 | ? | 0 | 0
c1ccc(-c2nc(NCc3cccs3)c3ccccc3n2)cc1 | 0 | 0 | -47.9 | 0 | 0 | 0
O=C(Nc1ccc2c(c1)OCCO2)C(C1CC1)n1c(=O)c(-c2ccco2)nc2ccccc21 (configuration not stated) | 0 | 0 | - | - | ? | 0
CCOC(=O)[C@]12CCCC3=C1N(CCC3)C(=O)[C@@H](CC(=O)NCc1ccc(C)o1)C2 | 0 | - | - | - | - | -
CCC(C)N(C(=O)Cn1nc(Cc2ccncc2)c2ccccc2c1=O)C(C)CC (configuration not stated) | 0 | - | - | - | - | -
Cc1ccc(S(=O)(=O)CCC(=O)c2cccc([N+](=O)[O-])c2)cc1 | 0 | 0 | 0 | 0 | 18µM | 0
Cc1ccc(NC(=O)c2ccc(Cn3cc(Br)cn3)o2)cc1 | 0 | 0 | 0 | 0 | 16µM | 0
Cc1noc(C)c1NC(=O)Nc1ccc2c(c1)C(=O)N([C@@H](C)CO)C[C@@H](C)[C@H](CN(C)S(=O)(=O)c1ccc(F)cc1)OCCCC[C@H](C)O2 | 0 | - | - | - | - | -
CCc1ccc(S(=O)(=O)N(C(=O)c2ccncc2)c2ccc3oc(C)c(C(=O)OC)c3c2)cc1 | 0 | - | - | - | 20µM | 0
Nc1ncnc2c1ncn2C1CCCO1 (configuration not stated) | 0 | 0 | 0 | 0 | 35µM | 0
Cc1cc(C)nc(NC(=O)/C=C/c2ccccc2Cl)n1 | 0 | 0 | 0 | 0 | 0 | 0[9.22 µM]
COc1ccccc1C(=O)Nc1nnc(-c2ccc3c(c2)CCCC3)o1 | ? | ? | 0 | 0 | 18µM | 0
Cc1cc(CN(C)C(=O)c2ccc3nc(Cc4ccccc4F)oc3c2)n[nH]1 | 0 | 0 | 0 | 0 | 0 | 0
Cc1ccc(C2OC(=O)c3ccccc32)cc1 (configuration not stated) | - | 0 | 0 | 0 | 35.5µM | 0
COc1ccc(C(=O)C(=O)N2CCC(c3ccccc3)CC2)cn1 | 0 | 16µM | - | - | 0 | 0
CCOc1ccc(C2=CC(c3cccc(Br)c3)n3c(nc4ccccc43)N2)cc1Cl (configuration not stated) | 0 | - | - | - | 13µM | 0
COc1cc2c(cc1OC)C(COc1ccc(F)cc1)N(C(=O)c1cccc(F)c1)CC2 (configuration not stated) | 0 | 0 | - | - | 35µM | 0
COCc1cccc(-c2csc(C(C)(O)c3cccc(F)c3)n2)c1 (configuration not stated) | 0 | 0 | 0 | - | 35µM | 0
Cc1ccc(N(C(=O)c2csnn2)C(C(=O)NCc2ccccc2)c2ccccn2)cc1 (configuration not stated) | 0 | 0 | 0 | 0 | 0 | 0
Cc1cc(-c2c(C)[nH]n(-c3ccc(Cl)cc3)c2=O)n[nH]1 | ? | ? | 0 | 0 | 22µM | 0
CCc1nc(N2CCN(C(=O)CCCl)CC2)c2c3c(sc2n1)CCCC3 | 0 | 0 | 0 | - | 20µM | 0
COc1ccc(/C=C(/NC(=O)c2ccc([N+](=O)[O-])cc2)C(=O)NCCCN(C)C)cc1 | 0 | 0 | 0 | 0 | 0 | 0
Clc1ccccc1-c1nnc(-c2cccnc2)o1 | 0 | 0 | -39.7 | 0 | 0 | 0
COC(=O)[C@]12C[C@H](CC(=O)N3CCN(C(=O)C4CC4)CC3)C(=O)N(Cc3ccc(Cl)cc3Cl)C1=C[C@H](C(C)C)O[C@@H]2C1CC1 | 28µM | - | - | - | - | -
Cc1ccc(S(=O)(=O)NOCc2ccccc2)cc1 | 0 | 17.8µM | 0 | 0 | 0 | 0
SMILES | FUS yeast rescue | aSyn yeast inh | CCT modulator | MmCpn inh | TDP43 rescue | Abeta yeast res
COc1ccc(C(C)C)cc1S(=O)(=O)NCCc1c(C)[nH]c2c(Cl)cccc12 | 0 | - | - | - | 6.3µM | 0
O=C(O)C1CCN(C(=O)c2ccccc2N2C(=O)[C@@H]3Cc4c([nH]c5ccccc45)C(c4cccc(Cl)c4)N3C2=O)CC1 (some centres not stated) | 12.6µM | 0 | 0 | 0 | 0 | 0
O=[N+]([O-])c1ccc(NN=Cc2ccc(O)cc2O)nc1 | 0 | 0 | 0 | - | 0 | 0
O=C(COc1ccc(Cl)cc1)NCC(c1ccco1)S(=O)(=O)c1ccc(Cl)cc1 (configuration not stated) | 0 | - | - | - | 35.5µM | 0
O=C1C2=C(C(c3ccccc3)=NCCN2)C(c2cccc([N+](=O)[O-])c2)N1c1ccccc1 (configuration not stated) | 0 | 0 | 0 | 0 | 0 | 0
O=C(COc1ccccc1[N+](=O)[O-])Nc1cc(Cl)ccc1C(=O)O | 0 | 0 | 0 | 44.7µM | 0 | 0
CCCOc1ccc(CN(C(=O)c2nc(SC(C)C)ncc2Cl)C2CCS(=O)(=O)C2)cc1 (configuration not stated) | 35µM | - | - | - | 0 | 0
COc1cc2c(cc1OC)C(COc1ccc(F)cc1)N(C(=O)Cc1ccc(F)cc1)CC2 (configuration not stated) | 0 | - | - | - | - | 0
C=CCNC(=O)/C(=C\c1ccc(OC)cc1)NC(=O)c1ccc([N+](=O)[O-])cc1 | 0 | 0 | -35.0 | 0 | 0 | 0
c1ccc2[nH]c(CN3CCOCC3)nc2c1 | ? | 0 | 0 | 0 | 0 | 0
c1ccc2c(c1)CC(N1CCN(c3cccc4c3OCCO4)CC1)C2 | - | 0 | - | - | - | -
O=C(COC(=O)c1cccc(Oc2ccccc2)c1)NCc1ccco1 | 0 | 0 | 0 | 0 | 16µM | ?
O=C(/C=C/c1ccc(-c2ccccc2)cc1)NC1=NCCS1 | 0 | - | - | - | - | -
Cc1c(CCNC(=O)c2ccc(Br)o2)sc2nc(-c3ccc(Cl)cc3)nn12 | 0 | - | - | - | ? | 0
CN(c1ccccc1C(=O)Nc1cccc([N+](=O)[O-])c1)S(C)(=O)=O | 0 | 0 | 0 | 0 | 0 | 0
Fc1ccc(CNc2ncnc3nc[nH]c23)cc1 | - | 0 | - | - | - | -
Cc1ccccc1-c1nc(CS(=O)(=O)CC(=O)N2CCN(c3ccccc3)CC2)c(C)o1 | 0 | - | - | - | 13µM | 0
O=S(=O)(NCCc1csc2nc(-c3ccccc3)nn12)c1cccs1 | 0 | - | - | - | ? | 0
CCc1ccc(C2=CC(c3cccc(OC)c3OC)n3c(nc4ccccc43)N2)cc1 (configuration not stated) | 0 | - | - | - | 0 | 0
COc1ccc(C(C)(O)c2nc(-c3cnc4ccccc4c3)cs2)cc1 (configuration not stated) | 0 | ? | 0 | - | 35µM | 0
COc1ccc(C(=O)Nc2ccnn2C2CCN(Cc3ccccn3)CC2)cc1 | 0 | 0 | -35.3 | 0 | 0 | 0
CC(C)(C)c1ccc(OCCNCc2ccccc2)cc1 | 0 | 0 | 0 | 0 | 0 | 0
